# This is part of a sample that, as a whole, favours compounds with a hit. Of some 83,000 tested, about 20% had one in any assay.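 48-hour exposure, single concentration, 96-well plates; percent growth endpoint where 0 means no net growth. Active: below 10.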 A number with no mark means an inactive call. The source made the active and inactive calls.
# Key:
# Test in all cases: NCI-60 one-dose screen, 48 h (100 = growth as untreated, 0 = no growth, -100 = all killed)
# Settings in all cases: 10 µM unless noted
# T-47D breast = test system: T-47D breast
# BT-549 breast = test system: BT-549 breast
# MDA-MB-435 melanoma = test system: MDA-MB-435 melanoma
# SW-620 colon = test system: SW-620 colon
# MCF7 breast = test system: MCF7 breast
# HCT-116 colon = test system: HCT-116 colon
# HCC-2998 colon = test system: HCC-2998 colon
# KM12 colon = test system: KM12 colon
SMILES,growth (T-47D breast),growth (BT-549 breast),growth (MDA-MB-435 melanoma),growth (SW-620 colon),growth (MCF7 breast),growth (HCT-116 colon),growth (HCC-2998 colon),growth (KM12 colon)
Oc1ccc(Nc2ccccc2)cc1,91.7%,74%,75.8%,88.7%,89.2%,99.2%,107%,79.1%
CC(=O)c1c(C)[nH]c(-c2nc3ccc(N4CCN(C)CC4)cc3[nH]2)c1-c1ccc2c(c1)OCCO2,37.7%,63%,34.9%,59.7%,10.5%,32.1%,45%,48.9%
NNC(=O)c1nc2ccccc2[nH]1,89.8%,95.4%,109%,105%,104%,91.3%,104%,102%
Cn1cc(-c2csc(-c3c[nH]c4ccc(F)cc34)n2)c2cccnc21,44.3%,57.4%,-28% (active),26.5%,19.3%,23.1%,71.7%,20.6%
Cc1c(C)c2c(c(C)c1NC(=O)CCCCCCC(=O)O)CCC(C)(CCCC(C)CCCC(C)CCCC(C)C)O2 (stereo not drawn),89.7%,60.3%,95%,80.4%,43.5%,22.7%,98.2%,30.7%
Cc1ccc(S(=O)(=O)Nc2ccc(-c3cc(-c4cccc(F)c4)c(C#N)c(=O)[nH]3)cc2)cc1,41.9%,74.7%,96.3%,73.5%,16.9%,8.61% (active),104%,72.9%
COC(=O)[C@]12CC[C@@H](C)[C@H](C)[C@@H]1C1=CC[C@@H]3[C@@]4(C)C(c5ncon5)=C[C@@](C)(CO)C4=CC[C@@]3(C)[C@]1(C)CC2,-0.698% (active),8.08% (active),-24% (active),-34.7% (active),-63% (active),-83.1% (active),-83.3% (active),-47.6% (active)
CC(C)C[C@@H](NC(=O)[C@@H](Cc1ccccc1)NC(=O)c1cnccn1)B1O[C@H]2[C@H](O)[C@@H](C(=O)NCCCC[C@@H]3NC(=O)[C@@H](Cc4ccccc4)NC(=O)[C@H](CC(=O)O)NC(=O)CNC(=O)[C@H](CCCN=C(N)N)NC3=O)O[C@@H](CN)[C@H]2O1,-70.4% (active),-66.1% (active),-78.1% (active),-47.7% (active),-17.1% (active),-50% (active),-78.9% (active),-43.9% (active)
CC1(C)CC[C@]2(C(=O)Nc3ccccn3)CC[C@]3(C)C(=CC[C@@H]4[C@@]5(C)C/C(=C/c6ccncc6)C(=O)C(C)(C)[C@@H]5CC[C@]43C)[C@@H]2C1,13.3%,35.7%,14.8%,20%,21.7%,-1.02% (active),25%,-6.73% (active)
COc1ccc2c(c1)C/C(=C\c1cc(-c3ccc4c(c3)OCO4)n[nH]1)C2=O,23%,93.9%,93%,96.6%,34.8%,93.3%,105%,85.7%
Cc1cccc2c1NC(=O)[C@@]21[C@H](C(=O)c2ccccc2)[C@]2(C(=O)Nc3ccccc32)[C@H]2CCCN21,32.6% [100 µM],10.4% [100 µM],61.8% [100 µM],11.7% [100 µM],-4.76% [100 µM] (active),-36.1% [100 µM] (active),19.7% [100 µM],40.3% [100 µM]
Cc1ccc2c(c1)c(-c1nc(-c3c[nH]c4ncccc34)cs1)cn2C,45.3%,104%,96.5%,112%,17.4%,85.1%,80%,57.8%
CCN1CCN(C(=O)[C@]23CCC(C)(C)C[C@H]2C2=CC[C@@H]4[C@@]5(C)CC/C(=N/O)C(C)(C)[C@@H]5CC[C@@]4(C)[C@]2(C)CC3)CC1,36.6%,87.2%,66.1%,22.4%,37.5%,19%,90.4%,72.1%
NC(Cc1ccc(O)cc1)C(=O)N/N=C/c1ccccc1O (stereo not drawn),98.1%,95.4%,108%,107%,96.2%,97.2%,100%,97.6%
Cc1cc(N2CCOCC2)nc(N(CCCNc2ccnc3cc(Cl)ccc23)Cc2ccco2)n1,35.3%,37.8%,-20.1% (active),21.4%,15.5%,7.37% (active),87.9%,33.3%
Nc1nc(Br)nc2c1ncn2C1CC(O)C(CO)O1 (stereo not drawn),70.1%,50.1%,56.5%,60.1%,28.4%,37.9%,58.9%,78.6%
O=C1CCC/C=C\C[C@H]2C=C(Cl)C(=O)/C2=C/C[C@H](CCCCC(F)(F)F)OC(=O)CCC/C=C\C[C@H]2C=C(Cl)C(=O)/C2=C/C[C@H](CCCCC(F)(F)F)O1,-7.29% [7.5 µM] (active),-43.8% [7.5 µM] (active),-14.3% [7.5 µM] (active),-30.8% [7.5 µM] (active),-38.9% [7.5 µM] (active),-93.4% [7.5 µM] (active),-54.7% [7.5 µM] (active),-60.3% [7.5 µM] (active)
C=C1CC[C@@H](C(=O)OC)Cc2nc(C)ccc21,99%,122%,103%,102%,98%,110%,101%,108%
COC(=O)[C@]12CC[C@@H](C(C)=O)[C@@H]1[C@H]1CC[C@@H]3[C@@]4(C)C/C(=C/c5cccnc5)C(=O)C(C)(C)[C@@H]4CC[C@@]3(C)[C@]1(C)CC2,24.4%,46%,72.6%,25.3%,19.2%,3.92% (active),75.8%,60.5%
CC(C)=CCC/C(C)=C/CC/C(C)=C/CSC[C@H](NC(=O)CCCCCN1CCN(C)CC1)C(=O)NC1CCCCCC1,36.9%,90.5%,50.2%,-22.1% (active),7.39% (active),-61% (active),19.3%,66.1%
Cn1cc(-c2csc(-c3cn(CCCN4CCCCC4)c4ccc(F)cc34)n2)c2cccnc21,92%,71.3%,71.3%,89.7%,78.6%,88.2%,102%,94%
COc1ccc(-c2cc(/C=C/C(=O)c3ccc(N)cc3)[nH]n2)cc1,21%,9.81% (active),14.7%,-38.1% (active),18.4%,8.45% (active),35.4%,3.29% (active)
CCN1CCN(C(=O)[C@]23CC[C@@H](C)[C@H](C)[C@H]2C2=CC[C@@H]4[C@@]5(C)C/C(=C/c6cccc(OC)c6OC)C(=O)C(C)(C)[C@@H]5CC[C@@]4(C)[C@]2(C)CC3)CC1,18.2%,55%,43.4%,33.3%,12.2%,17.9%,44.6%,32.7%
N#C/C(=C\c1ccc(-c2ccccc2)o1)c1nc(-c2ccco2)cs1,-26% (active),94.6%,99.2%,99.2%,17.6%,87%,32.1%,48.1%
CC(C)/C=C/CC[C@](C)(O)[C@H]1CC[C@]2(C)[C@@H]1CC[C@@H]1[C@@]3(C)C/C(=C/c4cccc(C(F)(F)F)c4)C(=O)C(C)(C)[C@@H]3CC[C@]12C,73.8%,95.9%,99.3%,93.3%,82%,76%,,99.8%
Nc1c(C(=O)Nc2cccc(Br)c2)sc2nc3c(cc12)C(=O)CCC3,30%,57.8%,-53.3% (active),25%,22.1%,33.4%,,18.6%
COc1cc(-c2cc3cc(O)ccc3oc2=O)cc(OC)c1OC,75.7%,106%,90.7%,108%,87.2%,88.9%,,93.2%
CNC(=O)c1cc(Oc2ccc3nc(NC(=O)Nc4ccc(Cl)cc4)sc3c2)ccn1,44%,102%,64.1%,101%,69.5%,47.3%,86.5%,70%
Cn1cc(-c2csc(-c3cn(CCN)c4ccc(Br)cc34)n2)c2cccnc21,45.5%,93.2%,91.1%,21.1%,20.9%,58.7%,,71.8%
